# Source: PubChem BioAssay AID1049 (The Scripps Research Institute Molecular Screening Center, 2008)
# Hit rate of the full screen: of about 200,000 compounds, about 780 (0.39%) were called active. The full list was thinned out, with actives kept by preference. A number with no mark means an inactive call. No stated cut-off is given here; in the data, active means TR-FRET ratio above about 2000; inactive means the rest.
# Experiment: TR-FRET signal artefacts, primary screen, artefact control for PPARgamma SRC-2 agonist project, biochemical (AID 1049)
# Conditions: TR-FRET artefact counter-screen; at 8 µM; stronger effect = higher value
row,SMILES,TR-FRET ratio
1,CN(C)c1nc(N(C)C)nc(N(C#N)CCCl)n1,1800
2,Cc1cccc(-n2c(O)c(C=NC34CN5CN(CN(C5)C3)C4)c(=O)[nH]c2=O)c1,1640
3,O=c1[nH]c(=O)n(-c2ccccc2)c(O)c1C=NC12CN3CN(CN(C3)C1)C2,1500
4,CCCn1c(C(=O)c2ccccc2OC)nc2ccccc21,1400
5,COc1cc(-n2c(=S)[nH]c3ccc(C)cc3c2=O)c(Cl)cc1Cl,2140 (active)
6,O=C(COC(=O)Cc1ccccc1)Nc1ccc(F)cc1,1600
7,CSC1=NP(=S)(SC)N(C)c2nc3n(c21)CCC3 (stereo not given),3350 (active)
8,OC1/C(=C/c2ccc(C(F)(F)F)cc2)N2CCC1CC2 (stereo not given),1710
9,O=c1c2ccccc2nc(-c2ccccc2)n1-c1ccccn1,1550
10,Cc1ccc(C)c(NC2=NCCCS2)c1,1500
